Experimental findings from PubChem BioAssay AID778 (Sanford-Burnham Center for Chemical Genomics, 2007) are described below.

A word on the inhibition: it is the relative decrease from the control value, in per cent.

SMILES strings stand for the structures. The campaign covered roughly 96,000 compounds. About 20,000 (21%) were called active. These entries were drawn from the full list. A number with no mark means an inactive call.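 The calls were made as follows: active = CYP2C19 inhibition above a set limit at 5 µM in the primary screen (cut at about 50% in these data); inactive = the rest.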 Non-standard residues stand in square brackets, D forms with d. Residues, ends and D or L forms follow the SMILES beside them. ξ: configuration not given here. ξV = CC(C)C(N)C(=O)O

In the test the target is Cytochrome P450 2C19 (Homo sapiens) (UniProt P33261). The test can be described thus: blockers of cytochrome P450 2C19 activity – biochemical, luminescence, ADME assay, primary screen (AID 778).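 Also: plate controls were negative control wells for no effect and 2.5 mM tranylcypromine positive control for full effect.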 The conditions noted are these: CYP2C19 Supersomes, luciferin-H EGE luminescence, 30 min; at 5 µM; hits give high values.
Sequence of Cytochrome P450 2C19 (Homo sapiens) (P33261 whole entry, looked up): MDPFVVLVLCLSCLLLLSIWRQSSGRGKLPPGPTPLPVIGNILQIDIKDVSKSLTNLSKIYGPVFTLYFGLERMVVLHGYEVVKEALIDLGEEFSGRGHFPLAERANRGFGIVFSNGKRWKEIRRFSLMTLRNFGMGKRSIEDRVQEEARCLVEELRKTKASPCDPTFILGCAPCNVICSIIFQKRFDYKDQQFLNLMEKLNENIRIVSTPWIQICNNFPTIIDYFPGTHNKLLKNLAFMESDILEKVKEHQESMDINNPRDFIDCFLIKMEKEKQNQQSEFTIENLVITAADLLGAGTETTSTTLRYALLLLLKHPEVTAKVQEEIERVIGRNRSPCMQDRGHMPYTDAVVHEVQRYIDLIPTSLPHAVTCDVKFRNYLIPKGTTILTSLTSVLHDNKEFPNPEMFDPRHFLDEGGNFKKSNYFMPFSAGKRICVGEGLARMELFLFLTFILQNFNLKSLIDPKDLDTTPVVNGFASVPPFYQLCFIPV
Take `O=C(O)C1CC=CCC1C(=O)NCCc1ccccc1` (configuration not stated): the inhibition is -8.8%.
With `CC1(C)CC(=O)C=C(NC2CC(C)(C)NC(C)(C)C2)C1`, the inhibition is -1.1%.
In the case of `OC(COCCC12CC3CC(CC(C3)C1)C2)CN1CCCCC1` (configuration not stated), the inhibition was 35.1%.
Next, `COc1cccc(-n2c(Cc3cc(=O)[nH]c(=O)[nH]3)nnc2SCC(=O)Nc2ccccc2)c1`: -8.7%; `COc1ccc(C(=O)Nc2ccccc2C(=O)N/N=C/c2ccccc2OC)cc1`: -5.9%; `CSCC[C@H](NC(=O)NCCc1ccc(F)cc1)C(=O)O`: 72.3% (active).
Next, `CC(C)=C1SC(N2CCN(c3cccc(C)c3)CC2)=NC1=O`: 6.5%; `FC(F)(F)c1nnc2ccc(N3CCN(c4ccccc4)CC3)nn12`: 27.9%.
Under `O=C(Nc1cccc2ccccc12)c1onc2c1CCCC2` stands 7.1%; under `COc1ccc(CN2CCn3ncc(C(=O)Nc4ccc(Cl)cc4Cl)c3C2=O)cc1`, -8.8%; under `Cc1ccc(S(=O)(=O)NCc2csc(C)n2)c(C)c1`, 13.3%.
`O=C(c1ccco1)N1CCN(C(=O)C2CC(c3ccc(F)cc3)=NO2)CC1` (configuration not stated): the inhibition was 5.3%.
In the case of `CCOc1ccc(CN(Cc2ccco2)S(=O)(=O)c2ccc(-n3cnnn3)c(OC)c2)cc1`, the inhibition is 57.7% (active).
As to `CCC(=O)Nc1cccc(NC(=O)CSc2nnnn2C2CCCC2)c1`, the inhibition is 36.1%.
Next, `CCn1c(COc2ccccc2)nnc1SCC(=O)Nc1ccc2c(c1)OCCO2`: 18.3%; `CCN(c1ccc2c(c1)OCO2)S(=O)(=O)c1cc(Br)cc2c1N(C(=O)C1CC1)CC2`: 51.5% (active); `O=C(CN(Cc1ccccc1)C(=O)c1ccc2c(c1)OCCO2)NCc1ccc2c(c1)OCO2`: 29.2%.
Turning to `Cc1ccc2oc(=O)c3cnn(CC(=O)N(Cc4ccco4)C4CCCCC4)c3c2c1`, the inhibition was 7.4%.
Next, `CCOCCCNC(=O)C(NC(=O)c1ccc(=O)[nH]c1)c1ccc(Cl)cc1` (configuration not stated): -4.8%.
Next, `O=C1c2ccccc2S(=O)(=O)N1CC(O)Cn1c2ccccc2c2ccccc21` (configuration not stated): 73.4% (active); `COc1nc(Oc2ccc(=O)n(C)n2)nc(N(C)C)n1`: -17.1%.
Next, `N#C/C(=C1/CCCN1)c1ccccn1`: -7.3%.
For `FC(F)(F)COc1nc(N2CCCCC2)nc(N2CCNCC2)n1`, the inhibition was -9.3%.
Under `CCn1c(SCC(=O)Nc2cc(C)c(Cl)cc2OC)nnc1-c1ccco1` stands 70.6% (active); under `Nc1cc(=O)nc(SCc2ccccc2)n1Cc1ccco1`, 32.6%.
Next, `CCCC(=O)N1c2ccccc2NC2=C(C(=O)CCC2)C1c1ccc(F)cc1` (configuration not stated): 48.1%; `O=C(Nc1ccccc1N1CCCCC1)c1ccc2nccnc2c1`: 6.8%.
Take `CC(NCCO)C(=O)C12CC3CC(CC(C3)C1)C2` (configuration not stated): the inhibition was -5.4%.
Next, `O=c1c([N+](=O)[O-])cc(C(F)(F)F)cn1Cc1cccc(Cl)c1`: 24.2%; `CCOC(=O)C1=C(CC)Nc2ccccc2N=C1NC(=O)c1cccc(S(=O)(=O)N2CCCC2)c1`: 54.2% (active); `CCN(CC)CCn1c2ccc(Cl)cc2c2nc(C)sc21`: 49.4%.
Under `CC(Sc1sc(=S)sc1SC(C)C(=O)O)C(=O)O` (configuration not stated) stands -1.4%; under `O=C(Nc1ccccc1)OCc1cn(-c2ccc(Cl)cc2)nn1`, -1.4%.
Consider `O=C1CC(C(F)(F)C(F)(F)C(F)(F)C(F)(F)F)=Nc2ccccc2N1`, for which the inhibition was 35.1%.
Under `O=C(c1cccc(C(=O)N2CCN(c3ccc(F)cc3)CC2)c1)N1CCN(c2ccc(F)cc2)CC1` stands 81.8% (active); under `COc1cccc(Nc2ncccc2C(=O)O)c1`, -9.2%.
Under `Cc1cc(-c2ccccc2)nc(N2CCC(C(=O)NC34CC5CC(CC(C5)C3)C4)CC2)n1` stands 8.2%; under `CC(C)C(=O)NC(=S)Nc1ccccc1F`, 25.4%.
Next, `CCSC(C)CC1C/C(=N/O)c2c(C)noc2C1` (configuration not stated): 40.9%.
As for `Cc1nc2nc(COc3ccccc3)[nH]n2c(=O)c1C`, the inhibition is -11.1%.
Next, `CC(=O)c1c(N)n(C)c(=O)n(C)c1=O`: 0.9%; `O=C1c2ccccc2C(Nc2ccc3c(c2)OCCO3)N1Cc1ccco1` (configuration not stated): 72.9% (active).
Turning to `CC(=O)N1C(=O)C2(Nc3ccccc3N2)c2ccccc21`, the inhibition is -7.6%.
Under `CCOc1c2ccc(C(=O)NCc3ccc4c(c3)OCO4)cc2nn1C` stands 31.5%; under `COc1ccc(C2C(C#N)=C(N)Oc3cc(N)ccc32)cc1OC` (configuration not stated), 74.9% (active); under `Cc1noc(C)c1COC(=O)Cn1c(C)nc2ccccc21`, 17.3%.
On to `Fc1ccc(OCc2nn3c(Cn4nnc5ccccc54)nnc3s2)cc1`, for which the inhibition was 26.6%.
Regarding `CSCC[C@H](NC(=O)NCc1cccs1)C(=O)O`, the inhibition was -4.9%.
Next, `CSC1=N/C(=C\C=C\c2cccs2)C(=O)S1`: -11%; `O=C(c1cccs1)N1CCC(c2nc3ccccc3s2)CC1`: 35.6%.
`CCn1c(SCC(=O)Nc2ccc3c(c2)OCCO3)nc2c(c1=O)SC(C)C2` (configuration not stated): the inhibition was 61.9% (active).
Under `CC(=O)C1C(c2cccc(Oc3ccccc3)c2)NC(=O)NC1(O)C(F)(F)F` (configuration not stated) stands 24.4%; under `O=C(COC(=O)c1ccccc1NC(=O)c1ccco1)Nc1ccc2c(c1)OC(F)(F)O2`, 57.4% (active); under `CCC1CCCCN1CCNS(=O)(=O)c1ccc2c(c1)CCN2C(C)=O` (configuration not stated), -3.7%.
Under `Cc1nnc(NC(=O)CSc2nccn2-c2cccc(C)c2C)s1` stands 13.4%; under `CCOC(=O)C1=C(CN2CCc3ccccc32)NC(=O)NC1c1cccc([N+](=O)[O-])c1` (configuration not stated), 63.5% (active); under `Cc1ccc(OCC(O)CN2CCN(CC(O)COc3ccc(C)cc3Cl)CC2)c(Cl)c1` (configuration not stated), -5.7%.
With `CCCC(NS(=O)(=O)c1ccc(OC)cc1)C(=O)O` (configuration not stated), the inhibition is -12.7%.
In the case of `Cc1cc(C)cc(OCC(=O)Nc2nc3ccc([N+](=O)[O-])cc3s2)c1`, the inhibition is 19.6%.
Next, `COCCN(C(=O)CCC(=O)Nc1ccccn1)C(C(=O)NCCC(C)C)c1ccc(OC)cc1` (configuration not stated): 42.4%.
Under `COc1ccc(C(=O)NC(=S)Nc2ccccc2N2CCN(S(C)(=O)=O)CC2)cc1OC` stands 75.2% (active); under `Cc1ccc(Cl)cc1NC(=O)COC(=O)C1CCCCC1`, 32.1%; under `Cc1ccc2nc(NC3=NCN(CCc4ccccc4)CN3)nc(C)c2c1`, -14.5%.
As to `O=C(COc1ccc(Cl)cc1)NCCC1=CCCCC1`, the inhibition is 26.8%.
Under `Cc1nn(C(C)CC(=O)O)c(C)c1C` (configuration not stated) stands 6.7%.
Next, `COc1ccc(C2C(C#N)=C(N)Oc3n[nH]c(C)c32)cc1CN1CCN(c2ccc(F)cc2)CC1` (configuration not stated): 70.4% (active); `COCc1[nH]nc2c1C(C1C=CCCC1)C(C#N)=C(N)O2` (configuration not stated): 17.2%; `CCCOc1cccc(C(=O)Nc2nnn(CCC)n2)c1`: 57.8% (active).
Under `CC(=O)N1Cc2ccccc2CC1C(=O)O` (configuration not stated) stands -21.6%; under `CC(=O)NC(C(=O)NCC(N)=O)C(C)C` (configuration not stated) (Ac-[ξV]-Gly-NH2), -4%; under `COCCCNC(=O)C1CC(=O)N(CCc2ccccc2)C1` (configuration not stated), -3.4%.
With `COC(=O)c1ccc(C(=O)Nc2cc(Cl)ccc2Cl)cc1NC(=O)c1ccccc1C`, the inhibition is 4.7%.
As for `Cc1c(C(=O)N2CCOCC2)[nH]c2ccc(OCc3ccccc3)cc12`, the inhibition was 43.3%.
Regarding `c1ccc(-c2nnc3n2NC(c2ccc4c(c2)OCO4)S3)cc1` (configuration not stated), the inhibition was 28.9%.
Next, `Cc1cc(NS(=O)(=O)c2ccccc2)no1`: -16.4%; `C=CCn1c(C)cc(C(=O)CN2C(=O)c3ccccc3C2=O)c1C`: 2.9%.
Under `CCC(=O)N1CCN=C1SCc1ccc(F)cc1` stands 78.7% (active).
Next, `O=C(OCC(O)C(O)COC(=O)c1ccccc1)c1ccccc1` (configuration not stated): 83.5% (active); `Cc1cccc(N(CC(=O)N=Nc2c(O)[nH]c3ccccc23)S(C)(=O)=O)c1C`: 33.6%; `Cc1nc2ccc(NC(=O)N3CCC(c4ccccc4)C3)cc2nc1C` (configuration not stated): 28.5%.
Take `O=C(COc1ccc2c3c(c(=O)oc2c1)CCC3)NC1CCCCC1`: the inhibition is 54.4% (active).
Next, `CC(=O)c1cc(-c2ccccc2)[nH]c1N1CCCC1`: 10.4%; `COc1ccc(NC(=O)c2c(C)oc3c2CCCC3)cc1`: 24.5%; `CCOC(=O)c1c(CN2CCOCC2)n(-c2ccccc2)c2ccc(O)cc12`: 31.8%.
Next, `CCN(CC)C(=O)CSc1nnc(-c2cccc(OC)c2)o1`: 26.3%; `COc1ccc(OCc2ccc(-c3nc4ccccc4c(=O)n3N)o2)cc1`: 51.4% (active).
Under `O=C(N/N=C/c1ccc(O)cc1)/C(=C/c1ccc([N+](=O)[O-])cc1)NC(=O)c1ccccc1` stands 7.9%; under `Cc1cc(C(F)F)n2nc(C(=O)Nc3ccc(S(=O)(=O)NC45CC6CC(CC(C6)C4)C5)cc3)nc2n1`, 21.2%.
As for `Cc1cc(C)cc(NC(=O)N2CCC(NC(=O)c3ccc(F)cc3)CC2)c1`, the inhibition was -9.5%.
Under `Cc1cc(N2CCCC2=O)cc(C)c1S(N)(=O)=O` stands -13.1%; under `CC(C)(CCl)C(=O)Nc1ccc(Sc2ccc(F)cc2)cc1`, -1.4%; under `O=C(CNS(=O)(=O)c1cccc(C(F)(F)F)c1)Nc1ccccc1F`, 74.7% (active).
Under `COc1ccc(N2CCN(C(=O)CSc3ncnc4c3cnn4-c3ccc(OC)cc3)CC2)cc1` stands 5.1%; under `O=C(CC12CC3CC(CC(C3)C1)C2)Nc1ccc2c(c1)COC2=O`, 12.8%; under `CCCCOc1ccc(-c2ncc(C(=O)OCC)c(N)n2)cc1`, -11.5%.
On to `O=[N+]([O-])c1ccc(Oc2ccc(F)cc2Br)c2ccncc12`, for which the inhibition was 31%.
Turning to `O=C(Cc1ccccc1)N/N=C/c1ccc(Cl)cc1Cl`, the inhibition was 7.9%.
